Screening data (PubChem BioAssay)
E coli growth-1 – E. coli growth inhibition. Escherichia coli growth, OD600, 23 h; stronger effect = lower value. OD600 absorbance (concentration not given with the values). 330,000 tested, 0.21% active. AID 1053175;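 active means OD600 absorbance below the run mean of sample wells minus 3.6 SD, in any replicate, cut at about 0.56 in these data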
phage Ecoli inh – E. coli growth loss with phage present; 360,000 tested, 0.26% active; inhibition, % at 11.9 µM; growth absorbance; in the data active means inhibition above about 11%
Tat export inh – blocks Tat-dependent protein export in E. coli. E. coli MC4100 TorA-mCherry Tat export, fluorescence. inhibition, % at 10 µM. 340,000 tested, 0.036% active;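 active means mean replicate inhibition at least 50% and at least half of replicates individually reaching 50%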;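 further: exported cargo escapes ClpAP degradation while cytoplasmic cargo is degraded and loses fluorescence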
E coli growth-2 – bacterial growth inhibition, counter-screen for AddAB inhibitors | E. coli V3065 growth, OD600 absorbance, 18 h | inhibition, % at 11.9 µM | 330,000 tested, 0.27% active | AID 449728;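 active means inhibition above the campaign's mean inhibition across all tested compounds plus 3 SD, cut at about 9.9% in these data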;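 further: uninfected addAB+ strain grown without phage in ampicillin broth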
AddAB inh – less growth of phage-infected E. coli with AddAB. E. coli expressing H. pylori AddAB, absorbance growth. 330,000 tested, 0.29% active. inhibition, % at 11.9 µM; in the data active means inhibition above about 12%
A number is an active result; - = inactive; . = no result shown. Only some compounds are listed: those with a hit (about 0.5% of all), similar ones and a draw of the others.

SMILES | E coli growth-1 | phage Ecoli inh | Tat export inh | E coli growth-2 | AddAB inh
Cc1cc2cc(CCNC(=O)c3ccc(Br)o3)c(=O)[nH]c2cc1C | - | - | - | 12 | -
Cc1cc(=O)[nH]c(SCC(=O)Nc2ccc(Br)cc2)c1C#N | 0.51 | - | - | - | -
OC(CNCC1CCCO1)Cn1c2ccc(Cl)cc2c2cc(Cl)ccc21 (configuration not stated) | 0.55 | - | - | - | -
COc1cccc(CNC(=O)COC(=O)CCS(=O)(=O)c2ccc(C)cc2)c1 | - | - | - | . | .
Cc1ccc(/C=C2/Sc3ccccc3N(CC(=O)NCC3CCCO3)C2=O)cc1 (configuration not stated) | - | . | - | - | -
COc1ccc(/C=C2\SC(=O)N(CCNC(=O)C3CC(=O)N(c4ccccc4)C3)C2=O)cc1 (configuration not stated) | - | - | - | 12 | -
COc1ccc(CC(=O)Nc2ccc(C(=O)NCC(C)C)cc2)cc1 | - | - | - | - | -
CCCS(=O)(=O)c1c(S(=O)(=O)CCC)c2cc(CC)ccn2c1C(=O)OC | - | - | - | - | -
CCn1c(CCc2ccccc2)n[nH]c1=S | - | - | - | - | -
Cc1cc(C)n(CC(=O)NC2C(=O)N3C(C(=O)O)=C(CSc4nnc(C)s4)CSC23)n1 (configuration not stated) | 0.19 | - | - | - | -
CC(=O)OCC1=C(C(=O)O)N2C(=O)[C@@H](NC(=O)CSc3ccncc3)[C@H]2SC1 | 0.22 | - | - | . | .
NC(=O)c1ccc(N=Cc2ccc([N+](=O)[O-])s2)cc1 | 0.35 | - | - | - | -
COc1ccc(C(=O)NNC(=O)c2ccc3ccccc3c2O)cc1 | - | - | - | - | -
NC(N)=NN=Cc1ccc(OCc2ccc(Cl)cc2)cc1 | 0.045 | . | . | . | .
CCOc1ccc(NC(=O)Cn2cc(C(C)=O)c3ccccc32)cc1 | - | - | - | - | -
CC1CCN(C(=O)c2ccc(S(=O)(=O)N3CCCC3)cc2)CC1 | - | - | 55 | - | -
CNCC(CC1CCCCC1)NCC(CC(C)C)NCCc1cccc(C(F)(F)F)c1 (configuration not stated) | 0.068 | . | . | . | .
Cc1ccc(NS(=O)(=O)c2ccc(OCC(=O)NCc3ccco3)cc2)cc1 | - | - | - | 13 | -
Cc1ccc(NCC(=O)N/N=C\c2ccc([N+](=O)[O-])o2)cc1 | . | - | - | - | -
COc1ccccc1C(=O)N1CCN(C(=O)[C@@H](Cc2ccccc2)NC(=O)[C@H]2O[C@@H](n3cnc(C(N)=O)n3)[C@H](O)[C@@H]2O)CC1 | . | - | . | . | .
Cc1ccc(S(=O)(=O)NN=Cc2ccc(C)o2)cc1 | - | . | . | . | .
Clc1ccc2[nH]c3c(c2c1)CCc1cn[nH]c1-3 | 0.56 | - | - | - | -
O=[N+]([O-])c1ccc(N=Nc2c(Cl)cc(O)cc2Cl)cc1 | 0.4 | - | - | - | -
Cc1cc(SCC(=O)NN=Cc2ccc(O)cc2O)c(C)cc1Br | - | . | . | . | .
CC(C)Nc1ccc(Nc2ccnc3cc4ccccc4cc23)cc1 | - | - | - | - | -
SMILES | E coli growth-1 | phage Ecoli inh | Tat export inh | E coli growth-2 | AddAB inh
O=C1c2ccccc2NC(c2ccc(-c3ccccc3F)o2)N1O (configuration not stated) | - | - | - | 12 | -
CCOc1ccc(N2CC(C(=O)NCCN3C(=O)S/C(=C\c4ccc(OC)cc4)C3=O)CC2=O)cc1 (configuration not stated) | - | - | - | - | -
Cc1cc2oc(=O)cc(CN(C)Cc3cccc(F)c3)c2cc1Cl | - | - | - | - | -
COc1ccc(CN(C)C(=O)c2ccc(OCC(=O)Nc3cccc(C(F)(F)F)c3)c(OC)c2)cc1 | . | - | . | . | .
O=C(Cc1ccc([N+](=O)[O-])cc1)NCc1cccnc1 | - | - | - | - | -
COc1ccc(OC)c(C2C/C(=N/O)C(C)C(c3cc(OC)ccc3OC)N2)c1 (configuration not stated) | . | - | - | . | .
CC1CC(C)CN(c2oc(-c3ccccc3Cl)nc2C#N)C1 (configuration not stated) | - | - | - | - | -
c1ccc(CCNc2ccnc3cc4ccccc4cc23)cc1 | 0.5 | - | - | . | .
Cc1cc(/C=C2\Sc3ccccc3N2C)cc(C)[n+]1CC1CCCO1 (configuration not stated) | 0.46 | - | - | . | .
O=C(NCCc1c[nH]c2ccccc12)OC1CC2CC1[C@H]1CCCCN1C2=O (some centres not stated) | . | - | . | . | .
O=C1CN(C(=O)COc2ncnc3ccccc23)c2ccccc2N1 | - | - | - | - | -
Cc1cc(Nc2ccc(Cl)cc2)nc(NCc2ccccc2)n1 | 0.41 | - | - | - | -
